According to PubChem BioAssay AID1053143 (Broad Institute, 2014):
Among all 3,400 compounds or so, about 120 (3.5%) were called active. The rule behind the calls is not given here. A selection follows. Entries with a potency or affinity are not part of this list.

test: viability loss in HepG2 hepatoma cells – cell-based, ATP luminescence, cherry-pick, activator set 2, cytotoxicity control, dose response (AID 1053143); conditions: CellTiter-Glo ATP luminescence, 72 h; series mostly up to 26 µM

Row | Compound | activity change, negative = cytotoxicity
1 | CCCC(=O)Nc1ccc(C#Cc2ccccc2)cc1 | inactive
2 | O=C(NC(=O)c1ccccc1)Nc1ccccc1 | inactive
3 | Cc1ccc(NC(=O)c2ccc(OC(=O)c3cc4ccccc4o3)cc2)cc1 | inactive
4 | CCOC(=O)C1=C(C)NC(=O)C(C(N)=O)C1c1ccccc1 (stereo not given) | inactive
5 | O=C(NC1CC1)C1Nc2ccc(OC(F)(F)F)cc2C2C=CCC12 (stereo not given) | inactive
6 | O=C(Nc1ccc2c(c1)nc1n2CCOC1)c1ccccc1 | inactive
7 | O=C(Nc1nc2ccccc2[nH]1)c1cccc(Cl)c1 | inactive
8 | COc1cccc(NC(=O)c2cccc(Cl)c2)c1 | inactive
9 | COc1ccc2cc3cc(C(=O)N4CCCCC4C)oc3nc2c1 (stereo not given) | inactive
10 | Cc1nn(Cc2ccccc2)c(Cl)c1C(=O)NCCc1ccccc1 | inactive
11 | CCCn1cnc2cc(NC(=O)c3cccs3)ccc21 | inactive
12 | O=c1c2ccccc2oc2cc(C#Cc3ccccn3)ccc12 | inactive
13 | COc1cccc2oc3cc(C#Cc4ccccn4)ccc3c(=O)c12 | inactive
14 | O=[N+]([O-])c1cc(Cl)ccc1-c1nc(-c2ccccc2)no1 | inactive
15 | Fc1ccc(-c2cn3cc(C(F)(F)F)cc(Cl)c3n2)cc1 | inactive
16 | O=C(CCCCn1c(=O)[nH]c2ccsc2c1=O)NCCc1ccccc1 | inactive
17 | C[C@@H]1ON(C)[C@H]2C[C@H]3c4cc(-c5cc6ccccc6o5)ccc4CCN3C[C@@H]12 | inactive
18 | Cc1occc1C(=O)N/N=C/c1ccc(OCc2ccccc2)cc1 | inactive

Row | Compound | activity change, negative = cytotoxicity
19 | O=C(N/N=C/c1ccc2c(c1)OCO2)c1ccc(Br)o1 | inactive
20 | COc1cccc(/C=N/NC(=O)c2ccoc2C)c1 | inactive
21 | O=C(NN=Cc1ccc2c(c1)OCO2)c1ccccc1 | inactive
22 | O=C(CSc1nnc(-c2ccncc2)o1)Nc1cc(F)ccc1F | inactive
23 | CN(C)c1ccc(-c2ccccc2)nn1 | inactive
24 | CCC(=O)NC1=C(Nc2ccc(N)cc2)C(=O)c2ccccc2C1=O | inactive
25 | CCc1ccc(NCc2nc3ccccc3c(=O)[nH]2)cc1 | inactive
26 | COCC(=O)OCc1cc2cccc(C)c2[nH]c1=O | inactive
27 | Cc1ccc(N2CC(C(=O)Nc3ccc4c(c3)OCCO4)CC2=O)cc1 (stereo not given) | inactive
28 | Cc1cc(C(=O)NC2CCCCCCC2)ccc1[N+](=O)[O-] | inactive
29 | O=C(CN1CCOCC1)Nc1ccc(C2CCCCC2)cc1 | inactive
30 | COc1ccc2nc(-c3ccccc3)[nH]c2c1 | inactive
31 | COc1ccc(/C=C/C(=O)c2ccccc2)c(OC)c1 | inactive
32 | O=C(NC1=NCCS1)c1ccc(OCC2CCCO2)cc1 (stereo not given) | inactive
33 | Cc1ccc(NC(=O)c2ccc(OCC3CCCO3)cc2)cc1Cl (stereo not given) | inactive
34 | Cc1ccnc(NC(=O)c2ccc(S(=O)(=O)N3CCC(C)CC3)cc2)c1 | inactive
35 | Cc1cc(NC(=O)c2ccc3nccnc3c2)ccc1Br | inactive
